# What was measured:
# Conditions in all cases: concentration: 1 μM, replicates: in singlicate; n = 1
# [1] = system: ROCK1
# [2] = system: ROCK2
# [3] = system: ROS1
# [4] = system: RPS6KA4(Kin.Dom.1-N-terminal)
# [5] = system: RPS6KA4(Kin.Dom.2-C-terminal)
# [6] = system: RPS6KA5(Kin.Dom.1-N-terminal)
# [7] = system: RPS6KA5(Kin.Dom.2-C-terminal)
# [8] = system: T1, RSK1(Kin.Dom.1-N-terminal)
# T1 construct: gene RPS6KA1
# [9] = system: T2, RSK1(Kin.Dom.2-C-terminal)
# T2 construct: gene RPS6KA1
# [10] = system: T3, RSK2(Kin.Dom.1-N-terminal)
# T3 construct: gene RPS6KA3
# [11] = system: T4, RSK2(Kin.Dom.2-C-terminal)
# T4 construct: gene RPS6KA3
# [12] = system: T5, RSK3(Kin.Dom.1-N-terminal)
# T5 construct: gene RPS6KA2
# [13] = system: T6, RSK3(Kin.Dom.2-C-terminal)
# T6 construct: gene RPS6KA2
# [14] = system: T7, RSK4(Kin.Dom.1-N-terminal)
# T7 construct: gene RPS6KA6
# [15] = system: T8, RSK4(Kin.Dom.2-C-terminal)
# T8 construct: gene RPS6KA6
# [16] = system: S6K1
# [17] = system: SBK1
# [18] = system: SGK2
# [19] = system: SGK3
# [20] = system: SGK
# 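Note: KINOMEscan kinase panel screen.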
Structure (SMILES),%Inh [1],%Inh [2],%Inh [3],%Inh [4],%Inh [5],%Inh [6],%Inh [7],%Inh [8],%Inh [9],%Inh [10],%Inh [11],%Inh [12],%Inh [13],%Inh [14],%Inh [15],%Inh [16],%Inh [17],%Inh [18],%Inh [19],%Inh [20]
Cc1nnc(-c2ccc3occ(-c4ccc(S(C)=O)cc4)c3c2)[nH]1 (stereo not shown),20%,0%,0%,0%,11%,0%,15%,9%,33%,13%,5%,0%,7%,0%,36%,4%,0%,5%,17%,1%
Cc1ccccc1-n1cnc2c(N)ncnc21 [SKF-97510],0%,0%,0%,0%,0%,0%,0%,18%,93%,0%,0%,0%,8%,0%,18%,0%,0%,0%,0%,0%
C[C@@H]1CCCCN1c1cc(-c2ccc3c(N)n[nH]c3c2)nc(N)n1 [GSK2258759],0%,0%,5%,4%,0%,14%,10%,5%,14%,0%,0%,0%,19%,0%,24%,0%,0%,0%,3%,0%
COc1ccccc1-c1ccc2c(NC(=O)C3CC3)n[nH]c2n1 [SB-711239],23%,6%,10%,9%,0%,13%,12%,11%,0%,0%,7%,0%,0%,4%,22%,7%,68%,4%,3%,0%
Cc1cccc(-c2nc(C)cc(Nc3ccncc3)n2)n1 [GSK257997],25%,10%,43%,8%,0%,7%,0%,29%,2%,0%,22%,0%,0%,0%,0%,1%,4%,0%,6%,0%
Cn1ccc2ncnc(Oc3cccc(C(=O)Nc4ccccc4)c3)c21,0%,16%,4%,0%,18%,19%,0%,0%,9%,0%,0%,0%,13%,14%,0%,0%,0%,2%,26%,0%
Cc1cccc(-c2cc(Nc3ccncc3)c3ccccc3n2)n1 [GSK223675],0%,0%,0%,0%,0%,5%,100%,30%,35%,0%,0%,5%,10%,0%,21%,0%,3%,0%,0%,0%
Cn1cncc1-c1ccc2ncnc(Nc3ccc(OCc4ccccc4)cc3)c2c1 [GW320571],3%,17%,9%,13%,0%,28%,0%,0%,0%,18%,20%,23%,0%,19%,0%,2%,28%,0%,0%,0%
Nc1nc(-c2nccs2)c(-c2ccnc3ccccc23)s1 [GW693542],14%,18%,0%,20%,0%,20%,0%,20%,0%,0%,88%,0%,0%,0%,50%,0%,9%,0%,6%,0%
Cc1ccc(-c2cc(-c3c[nH]nc3-c3ccccn3)ccn2)cc1 [GW684088],25%,17%,37%,2%,0%,2%,19%,8%,24%,6%,30%,0%,25%,0%,62%,5%,4%,0%,4%,0%
Cl.c1ccc(-c2n[nH]cc2-c2ccnc(-c3ccc(CN4CCOCC4)cc3)c2)nc1 [GW776245],0%,0%,0%,0%,0%,0%,44%,0%,17%,34%,22%,0%,0%,13%,49%,0%,0%,0%,0%,0%

# From article PMC5540273 (PLoS ONE, 2017)
